# Results published in PubChem BioAssay AID1159580 (chemical genetic matrix, 2015).
# Where “and” joins values, the source holds several entries; their conditions need not be identical. Equal entries are not always repeated. The whole screen tested about 5,500 compounds, of which about 2,000 (36%) were called active. Roughly 18% stayed inconclusive and do not appear here. No stated cut-off is given here; in the data, active means normalized growth mostly below about 0.91 (no sharp cut-off); inconclusive means no clear call, values can overlap the other calls; inactive means mostly above about 0.92. Some of the results follow.
# Experiment: chemical genetic growth profiling, strain panel (AID 1159580);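 further: tested at 20 µM; growth read once vehicle control cultures reached saturation at 30 °C; 1 = growth at the plate median or of vehicle wells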
# Conditions: S. cerevisiae deletion strains, growth OD
structure (smiles),measurement,setting,value
CN(C)CC/C=C1\c2ccccc2Sc2ccc(Cl)cc21,normalized growth,"locus YAL013W, strain DEP1, stronger effect = lower value",0.907 (active)
same,normalized growth,"locus YAL021C, strain ccr4, stronger effect = lower value",0.696 (active)
same,normalized growth,"locus YAL026C, strain drs2, stronger effect = lower value",0.0729 (active)
same,normalized growth,"locus YAL030W, strain snc1, stronger effect = lower value",0.985 (inactive)
same,normalized growth,"locus YBL061C, strain skt5, stronger effect = lower value",0.863 (active)
same,normalized growth,"locus YBR009C, strain hhf1, stronger effect = lower value",0.859 (active)
same,normalized growth,"locus YBR021W, strain FUR4, stronger effect = lower value",0.605 (active)
same,normalized growth,"locus YBR023C, strain chs3, stronger effect = lower value",0.831 (active)
same,normalized growth,"locus YBR171W, strain sec66, stronger effect = lower value",0.984 (inactive)
same,normalized growth,"locus YBR229C, strain ROT2, stronger effect = lower value",1.01 (inactive)
same,normalized growth,"locus YBR231C, strain swc5, stronger effect = lower value",0.676 (active)
same,normalized growth,"locus YBR279W, strain paf1, stronger effect = lower value",0.904 (active)
same,normalized growth,"locus YCL011C, strain gbp2, stronger effect = lower value",0.897 (active)
same,normalized growth,"locus YCL016C, strain dcc1, stronger effect = lower value",0.894 (active)
same,normalized growth,"locus YCL029C, strain bik1, stronger effect = lower value",1.03 (inactive)
same,normalized growth,"locus YCL061C, strain MRC1, stronger effect = lower value",0.987 (inactive)
same,normalized growth,"locus YCL069W, strain vba3, stronger effect = lower value",0.962 (inactive)
same,normalized growth,"locus YCR088W, strain abp1, stronger effect = lower value",0.971 (inactive)
same,normalized growth,"locus YDL005C, strain med2, stronger effect = lower value",1.01 (inactive)
same,normalized growth,"locus YDL035C, strain GPR1, stronger effect = lower value",0.901 (inactive)
same,normalized growth,"locus YDL040C, strain nat1, stronger effect = lower value",1 (inactive)
same,normalized growth,"locus YDL074C, strain BRE1, stronger effect = lower value",0.775 (active)
same,normalized growth,"locus YDL101C, strain DUN1, stronger effect = lower value",0.99 (inactive)
same,normalized growth,"locus YDL134C, strain PPH21, stronger effect = lower value",0.882 (active)
same,normalized growth,"locus YDL185W, strain tfp1, stronger effect = lower value",1.02 (inactive)
same,normalized growth,"locus YDL192W, strain arf1, stronger effect = lower value",1 (inactive)
same,normalized growth,"locus YDR001C, strain nth1, stronger effect = lower value",0.996 (inactive)
same,normalized growth,"locus YDR069C, strain doa4, stronger effect = lower value",0.684 (active)
same,normalized growth,"locus YDR101C, strain arx1, stronger effect = lower value",0.977 (inactive)
same,normalized growth,"locus YDR137W, strain rgp1, stronger effect = lower value",1.33 [resistant] (active)
same,normalized growth,"locus YDR150W, strain NUM1, stronger effect = lower value",1.02 (inactive)
same,normalized growth,"locus YDR159W, strain sac3, stronger effect = lower value",0.996 (inactive)
same,normalized growth,"locus YDR162C, strain NBP2, stronger effect = lower value",0.895 (inactive)
same,normalized growth,"locus YDR195W, strain ref2",1.49 [resistant] (active)
same,normalized growth,"locus YDR297W, strain sur2, stronger effect = lower value",0.975 (inactive)
same,normalized growth,"locus YDR318W, strain mcm21, stronger effect = lower value",0.982 (inactive)
same,normalized growth,"locus YDR334W, strain swr1, stronger effect = lower value",0.974 (inactive)
same,normalized growth,"locus YDR335W, strain msn5, stronger effect = lower value",0.96 (inactive)
same,normalized growth,"locus YDR388W, stronger effect = lower value",0.819 (active)
same,normalized growth,"locus YDR392W, strain spt3, stronger effect = lower value",0.995 (inactive)
same,normalized growth,"locus YDR502C, strain sam2, stronger effect = lower value",0.951 (inactive)
same,normalized growth,"locus YEL003W, strain gim4, stronger effect = lower value",0.966 (inactive)
same,normalized growth,"locus YEL037C, strain rad23, stronger effect = lower value",0.983 (inactive)
same,normalized growth,"locus YEL061C, strain CIN8 (second series), stronger effect = lower value",0.981 (inactive)
same,normalized growth,"locus YEL061C, strain CIN8, stronger effect = lower value",1 (inactive)
same,normalized growth,"locus YER015W, strain faa2, stronger effect = lower value",0.668 (active)
same,normalized growth,"locus YER016W, strain bim1, stronger effect = lower value",0.953 (inactive)
same,normalized growth,"locus YER110C, stronger effect = lower value",1.02 (inactive)
same,normalized growth,"locus YER111C, strain swi4, stronger effect = lower value",0.99 (inactive)
same,normalized growth,"locus YER155C, strain BEM2 (second series), stronger effect = lower value",1.03 (inactive)
same,normalized growth,"locus YER155C, strain BEM2, stronger effect = lower value",1.03 (inactive)
same,normalized growth,"locus YER167W, strain BCK2, stronger effect = lower value",1 (inactive)
same,normalized growth,"locus YFR010W, strain ubp6, stronger effect = lower value",0.706 (active)
same,normalized growth,"locus YGL078C, strain dbp3, stronger effect = lower value",1.01 (inactive)
same,normalized growth,"locus YGL086W, strain mad1, stronger effect = lower value",0.942 (inactive)
same,normalized growth,"locus YGL167C, strain pmr1, stronger effect = lower value",0.997 (inactive)
same,normalized growth,"locus YGL173C, strain kem1, stronger effect = lower value",0.844 (active)
same,normalized growth,"locus YGL227W, strain vid30, stronger effect = lower value",0.979 (inactive)
same,normalized growth,"locus YGL240W, strain doc1, stronger effect = lower value",0.95 (inactive)
same,normalized growth,"locus YGL248W, strain PDE1, stronger effect = lower value",0.894 (inactive)
same,normalized growth,"locus YGL253W, strain hxk2, stronger effect = lower value",0.845 (active)
same,normalized growth,"locus YGR135W, strain pre9, stronger effect = lower value",0.827 (active)
same,normalized growth,"locus YGR229C, strain SMI1, stronger effect = lower value",0.635 (active)
same,normalized growth,"locus YGR252W, strain gcn5, stronger effect = lower value",0.542 (active)
same,normalized growth,"locus YHR013C, strain ard1, stronger effect = lower value",0.637 (active)
same,normalized growth,"locus YHR027C, strain rpn1, stronger effect = lower value",0.679 (active)
same,normalized growth,"locus YHR030C, strain SLT2, stronger effect = lower value",0.882 (active) and 0.899 (inactive)
same,normalized growth,"locus YHR079C, strain IRE1 (second series), stronger effect = lower value",1 (inactive)
same,normalized growth,"locus YHR079C, strain IRE1, stronger effect = lower value",0.93 (inactive)
same,normalized growth,"locus YHR094C, strain hxt1, stronger effect = lower value",1.02 (inactive)
same,normalized growth,"locus YHR129C, strain ARP1, stronger effect = lower value",0.994 (inactive)
same,normalized growth,"locus YHR142W, strain chs7, stronger effect = lower value",0.76 (active)
same,normalized growth,"locus YHR200W, strain rpn10, stronger effect = lower value",1.02 (inactive)
same,normalized growth,"locus YIL066C, strain RNR3, stronger effect = lower value",0.854 (active)
same,normalized growth,"locus YIL073C, strain SPO22, stronger effect = lower value",0.961 (inactive)
same,normalized growth,"locus YIL125W, strain kgd1, stronger effect = lower value",1.01 (inactive)
same,normalized growth,"locus YIR030C, strain dcg1, stronger effect = lower value",1.01 (inactive)
same,normalized growth,"locus YJL092W, strain hpr5, stronger effect = lower value",0.972 (inactive)
same,normalized growth,"locus YJL095W, strain BCK1 (second series), stronger effect = lower value",0.628 (active)
same,normalized growth,"locus YJL095W, strain BCK1, stronger effect = lower value",0.637 (active) and 0.914 (inactive)
same,normalized growth,"locus YJL115W, strain asf1, stronger effect = lower value",0.987 (inactive)
same,normalized growth,"locus YJL129C, strain trk1, stronger effect = lower value",0.91 (inactive)
same,normalized growth,"locus YJL134W, strain LCB3, stronger effect = lower value",1.01 (inactive)
same,normalized growth,"locus YJL154C, strain vps35, stronger effect = lower value",0.99 (inactive)
same,normalized growth,"locus YJL164C, strain tpk1, stronger effect = lower value",0.878 (active)
same,normalized growth,"locus YJL166W, strain qcr8, stronger effect = lower value",0.877 (active)
same,normalized growth,"locus YJL168C, strain set2, stronger effect = lower value",1.02 (inactive)
same,normalized growth,"locus YJL187C, strain SWE1 (second series), stronger effect = lower value",0.872 (inactive)
